Data: PubChem BioAssay AID624330 (Southern Research Specialized Biocontainment Screening …, 2012)
The whole screen tested about 340,000 compounds, of which about 2,100 (0.62%) were called active.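 How the source made its calls: active means first-screen hits whose inhibition reached a set limit at any dose in the follow-up dose series; inconclusive means inhibition above the set first-screen limit but never retested; inactive means the rest.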 The list is a sample of the results. Entries with a potency or affinity are not part of this list.

Target: Rac GTPase-activating protein 1 (Homo sapiens) (UniProt Q9H0H5)
Sequence (Q9H0H5 whole entry, looked up): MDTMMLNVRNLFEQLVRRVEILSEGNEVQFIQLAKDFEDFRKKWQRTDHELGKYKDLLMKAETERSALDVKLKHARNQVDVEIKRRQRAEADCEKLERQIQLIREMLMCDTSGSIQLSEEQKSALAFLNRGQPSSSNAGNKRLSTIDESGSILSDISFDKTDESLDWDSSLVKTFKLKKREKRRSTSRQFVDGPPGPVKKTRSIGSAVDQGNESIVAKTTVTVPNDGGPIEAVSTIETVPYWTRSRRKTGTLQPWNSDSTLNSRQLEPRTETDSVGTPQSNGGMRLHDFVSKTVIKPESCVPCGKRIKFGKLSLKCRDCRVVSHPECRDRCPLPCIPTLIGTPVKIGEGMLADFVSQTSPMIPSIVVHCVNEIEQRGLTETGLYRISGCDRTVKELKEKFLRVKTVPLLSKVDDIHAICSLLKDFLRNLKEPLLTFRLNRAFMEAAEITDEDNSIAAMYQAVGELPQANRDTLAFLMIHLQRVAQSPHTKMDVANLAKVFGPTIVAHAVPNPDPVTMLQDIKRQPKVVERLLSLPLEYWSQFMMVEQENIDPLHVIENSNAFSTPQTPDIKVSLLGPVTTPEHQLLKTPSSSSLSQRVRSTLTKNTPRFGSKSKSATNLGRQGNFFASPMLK
Assay: blockers of MgcRacGAP-driven Rac1 GTP hydrolysis – biochemical, ADP Hunter fluorescence, primary and confirmatory, confirmation (AID 624330);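 further: fluorescence reports GDP produced by GAP-driven GTP hydrolysis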
Details: MgcRacGAP-stimulated Rac1 GTP hydrolysis, at 30 µM, hits give high values, GST-tagged Rac1 F28L mutant substrate

inhibition, inactive:
COc1ccc(CN2C(=O)C(CC(=O)NCCCN(C)C)CC(C(=O)N(C)C)=C2C)cc1 (stereo not drawn) 12.7%
Cc1sc2ncnc(N(C)Cc3cccs3)c2c1C 10.9%
CN(CCc1ccccn1)c1ncnc2[nH]ncc12 6.58%
COc1ccc(CNC(=O)CCCn2nc([N+](=O)[O-])cc2C)cc1 9%
O=C1c2ccccc2C(=O)N1c1nc(-c2cccs2)cs1 13.9%
O=C1CCCCCN1Cc1ccccc1 3.56%
O=C1CCCCCCCN1Cc1ccccc1 1.03%
COc1ccc(NC(=O)Nc2ccon2)cc1OC 7.89%
COc1ccc(CN2CCN(Cc3ccco3)CC2)cc1 29.8%
FC(F)(F)c1ccc(CN2CCN(Cc3ccco3)CC2)cc1 15.3%
Cc1ccc(S(=O)(=O)N2CCN(Cc3ccco3)CC2)c(C)c1 3.78%
CCCc1ccc(S(=O)(=O)N2CCN(Cc3ccco3)CC2)cc1 8.89%
CCc1ccc(S(=O)(=O)N2CCN(Cc3ccco3)CC2)cc1 6.82%
Cc1cccc(CN2CCSCC2)c1 23.8%
COc1cc(OC)c(OC)cc1CN1CCN(Cc2ccco2)CC1 20.1%
COc1ccc(CN2CCN(C(=O)c3ccco3)CC2)cc1OC 11.2%
CCc1sc(C(=O)NCCCN2CCCC2=O)cc1Br -10%
Cc1ccc(C)c(S(=O)(=O)N2CCN(C(=O)CSc3ccccc3)CC2)c1 8.52%
CC(Sc1nnc(-c2ccncc2)n1C)C(=O)NCC1CCCO1 (stereo not drawn) 1.73%
CN(C)CCOC(=O)CC12CC3CC(C1)CC(CC(=O)OCCN(C)C)(C3)C2 5.06%
COc1cccc(CNC(=O)c2ccc(S(=O)(=O)N3CCCCC3)cc2)c1 9.59%
Cc1ccc(S(=O)(=O)Nc2cc(=O)[nH]c(SCC(=O)Nc3ccccc3C(F)(F)F)n2)cc1 5.86%
CCOC(=O)CC(NC(=O)CCc1c(C)nc2nc(C)nn2c1C)c1ccc(OC(C)C)cc1 (stereo not drawn) 8.74%
CCN(CC)Cc1cc(C(C)=O)ccc1OCC(C)C -0.12%
CCOc1ccc(C(=O)O)cc1OC 5.02%
CCCOc1ccc(N)cc1N 18.7%
CCOc1ccc(C(N)=O)cc1OC -0.9%
COc1ccc2[nH]c3c(c2c1)CCN1C(=O)C(CC(=O)NCCC2=CCCCC2)C[C@H](C(=O)N2CCCCC2)[C@@]31CCc1ccccc1 (stereo partly drawn) 3.14%
